# Bioassay records deposited in PubChem by several laboratories.
# Rows were chosen to be rich in hits. Some 4.9% of all compounds tested hit in one or more screens of this group.
# Beta cell apopt = blocks beta cell apoptosis | INS-1E cytokine-induced death, ATP luminescence, 48 h; percent of positive-control rescue, neutral wells zero | protection from apoptosis, % (no concentration beside the values) | 300,000 compounds, 0.8% hits | AID 435005;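 active = Every replicate reaches about 75%, or at least half do and their mean reaches it too, limit read from the data; inconclusive = At least half of replicates reach the limit but their mean does not; inactive = Under half of replicates reach the limit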;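 note: 0% = cytokine-treated negative control wells and 100% = positive control rescue; higher means more ATP so stronger rescue from cytokine killing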
# CSC inhib = cancer stem cell inhibition | inhibition, % at 7.5 µM | 300,000 compounds, 1.1% hits | cancer stem cell-like cells viability, luminescence; in the data active = inhibition above about 75%; inconclusive = no clear call, values can overlap the other calls; tested in HMLE shEcad cells
# PP5 primary = blocks human protein phosphatase 5 activity; P53041; purified PP5c, OMFP substrate fluorescence; inhibition, % at 6.7 µM; 320,000 compounds, 0.18% hits; AID 1987;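 active = inhibition above the campaign's mean inhibition across all tested compounds plus 3 SD, cut at about 9.5% in these data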;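 note: 0% = DMSO only and 100% = 100 µM cantharidin control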
# Mdm2 MdmX PPI = disrupts the human Mdm2-MdmX interaction; O15151+Q00987; SaOS-2 split-luciferase Mdm2/MdmX complementation, luminescence; inhibition, % at 8 µM; 330,000 compounds, 3% hits;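 active = inhibition of at least 50% at 8 µM in the primary screen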
# Calb FLC = C. albicans growth modulation with fluconazole | C. albicans CaCi-2 (fluconazole-resistant clinical isolate) + fluconazole, Alamar Blue growth, 48 h | growth inhibition, % (concentration not given with the values) | 300,000 compounds, 0.57% hits;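 active = growth inhibition above about 58% in most replicates, limit read from the data, passing the limit was not always enough; inconclusive = exactly half the replicates above a set limit; inactive = most replicates below a set limit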;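 note: all wells also contain fluconazole at 8 µg/ml as a sub-toxic cotreatment; 0% = median of DMSO wells and 100% = median of geldanamycin control wells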
# PP1 counter = blocks human PP1-alpha phosphatase, a PP5 counter-screen; AID 2235; P62136; 320,000 compounds, 0.9% hits; inhibition, % at 6.7 µM; purified PP1alpha, OMFP fluorescence;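 active = inhibition above the mean inhibition of all tested compounds plus 3 SD, computed separately for each screening campaign, cut at about 15% in these data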
# Target sequence (P62136 whole entry, looked up): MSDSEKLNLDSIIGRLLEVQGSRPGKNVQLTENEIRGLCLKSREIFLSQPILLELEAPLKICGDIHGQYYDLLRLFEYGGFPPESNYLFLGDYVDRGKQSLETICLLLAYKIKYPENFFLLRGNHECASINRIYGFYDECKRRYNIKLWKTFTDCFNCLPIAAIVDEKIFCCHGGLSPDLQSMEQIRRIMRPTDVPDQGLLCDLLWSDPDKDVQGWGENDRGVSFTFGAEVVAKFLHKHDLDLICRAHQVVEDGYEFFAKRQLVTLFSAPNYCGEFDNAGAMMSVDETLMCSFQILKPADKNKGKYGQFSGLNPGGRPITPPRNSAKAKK
# PP1 confirm = confirmation of human PP1 phosphatase inhibitors | shares compounds with PP1 counter | purified PP1alpha, OMFP substrate fluorescence | inhibition, % at 6.7 µM | 1,900 compounds, 52% hits;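 active = mean PP1 inhibition above a set limit taken from the earlier primary screen, cut at about 15% in these data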
# PP5 counter = counter-screen for PP1 inhibitors: human PP5 phosphatase inhibition; shares compounds with PP1 counter; purified PP5c, OMFP fluorescence; inhibition, % at 6.7 µM; 1,900 compounds, 4% hits; AID 2360;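 active = mean PP5 inhibition over triplicate wells above about 9.5% taken from the earlier PP1 screen, limit read from the data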
# * hit, by the source's call; u = inconclusive; x = not tested or not shown.
SMILES,Beta cell apopt,CSC inhib,PP5 primary,Mdm2 MdmX PPI,Calb FLC,PP1 counter,PP1 confirm,PP5 counter
Cc1ccc(C(C)C)c(OCc2ccc(C(=O)N/N=C/c3ccc(C(=O)O)cc3)cc2)c1,-18,17,5,39,2,3,x,x
O=C(CCC1CCCN(C(=O)CCN2CCCCC2=O)C1)NCc1ccccc1F (configuration not stated),-6,7,1,-12,-10,-3,x,x
Cn1c(=O)c(C(=O)NNC(=O)c2ccccc2F)c(O)c2ccccc21,0,x,-1,50,-14,18*,6,-4
Cc1ccn2cc(-c3ccc(O)c(O)c3)nc2c1,2,33,2,-55,x,-3,x,x
COc1ccccc1CNC(=O)[C@@H]1CCCN1S(=O)(=O)c1ccccc1F,-10,-9,1,-15,-1,2,x,x
CCC(=O)N1CCN(c2ccccc2NC(=O)c2ccc(-c3cccc([N+](=O)[O-])c3)o2)CC1,4,3,2,3,x,19*,17*,-2
O=C(O)COc1ccccc1/C=N/Nc1ccc(S(=O)(=O)Nc2ccc(Cl)cc2)cc1[N+](=O)[O-],3,14,4,-4,17,19*,14,-3
O=C(Nc1nnc(-c2ccco2)o1)c1ccc(Cl)s1,x,2,-2,18,-2,18*,3,-2
O=S(=O)(c1ccccc1)c1ncc(C(F)(F)F)cc1O,-3,10,-1,4,-9,0,x,x
COc1cc([N+](=O)[O-])cc(/C=N/NC(=O)C(O)(c2ccccc2)c2ccccc2)c1O,x,13,-1,27,-10,20*,14,-3
NC(=O)CC(NC(=O)c1ccc(Br)cc1)c1ccc(NCCc2ccc(F)cc2)c([N+](=O)[O-])c1 (configuration not stated),x,15,-1,43,-11,25*,26*,-1
O=C(COc1ccccc1Cl)Nc1ccc(N2CCCC2)cc1,4,-5,4,15,-10,28*,-2,-4
Cc1ccc(S(=O)(=O)CCC(=O)OCC(=O)c2ccc(F)cc2)cc1,-4,-1,0,-5,2,31*,1,0
Cn1c(=O)[nH]c(=O)c2c1nc(N1CCCCC1)n2CCSc1nc2ccccc2o1,4,9,2,2,0,1,x,x
O=C(c1ccco1)N1CCN(c2ncnc3c2nnn3Cc2ccccc2Cl)CC1,6,4,3,18,15,41*,44*,-4
COC(=O)CCC(=O)OC1(C)C(=O)C2=CN(c3ccccc3)C(c3ccc(OC)cc3)=CC2=C(Br)C1=O (configuration not stated),-5,-8,2,13,22,22*,12,25*
CN(C)CCCNC(=O)/C(=C/c1ccc(-c2ccc([N+](=O)[O-])cc2)o1)NC(=O)c1ccccc1,3,36,1,24,-9,1,x,x
CCCCCN(C(=O)CCC(=O)OCCOc1cccc(Cl)c1)c1c(N)n(CCCC)c(=O)[nH]c1=O,4,-6,-1,24,4,-5,x,x
O=C(COc1ccc([N+](=O)[O-])cc1)Nc1ccc(CN2CCOCC2)cc1,2,-17,0,10,-6,-5,x,x
COc1ccc([N+](=O)[O-])cc1NC(=O)c1ccc(Br)s1,0,9,0,20,-20,18*,21*,-6
CCc1ccc(NC(=O)C(=O)NCc2ccccn2)cc1,-9,5,-2,-40,3,2,x,x
CC(C)Oc1ccc(Br)cc1/C=N\NC(N)=S,0,-31,-2,38,-36,3,x,x
NC(=NCCc1c[nH]c2ccccc12)NC(=O)c1ccc(Cl)cc1,-7,43,-1,9,4,4,x,x
COc1ccc(NC(=O)CSc2nc(O)cc(=O)n2-c2ccc(OC)cc2)cc1,-5,-7,1,-30,-6,19*,-4,-7
